Measured values taken from PubChem BioAssay AID624330 (Southern Research Specialized Biocontainment Screening …, 2012).
Screen size: about 340,000 compounds; about 2,100 (0.62%) were called active.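 Rule for the calls: active = first-screen hits whose inhibition reached a set limit at any dose in the follow-up dose series; inconclusive = inhibition above the set first-screen limit but never retested; inactive = the rest.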 A selection follows. Measured potencies and affinities stand elsewhere.

Target: Rac GTPase-activating protein 1 (Homo sapiens) (UniProt Q9H0H5)
Assay: MgcRacGAP GTPase-activating activity inhibitors, confirmation, biochemical, ADP Hunter fluorescence, primary and confirmatory (AID 624330);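 note: fluorescence reports GDP produced by GAP-driven GTP hydrolysis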
Conditions: MgcRacGAP-stimulated Rac1 GTP hydrolysis, at 30 µM, stronger effect = higher value, GST-tagged Rac1 F28L mutant substrate

Rac GTPase-activating protein 1 (Homo sapiens), sequence (Q9H0H5 whole entry, looked up): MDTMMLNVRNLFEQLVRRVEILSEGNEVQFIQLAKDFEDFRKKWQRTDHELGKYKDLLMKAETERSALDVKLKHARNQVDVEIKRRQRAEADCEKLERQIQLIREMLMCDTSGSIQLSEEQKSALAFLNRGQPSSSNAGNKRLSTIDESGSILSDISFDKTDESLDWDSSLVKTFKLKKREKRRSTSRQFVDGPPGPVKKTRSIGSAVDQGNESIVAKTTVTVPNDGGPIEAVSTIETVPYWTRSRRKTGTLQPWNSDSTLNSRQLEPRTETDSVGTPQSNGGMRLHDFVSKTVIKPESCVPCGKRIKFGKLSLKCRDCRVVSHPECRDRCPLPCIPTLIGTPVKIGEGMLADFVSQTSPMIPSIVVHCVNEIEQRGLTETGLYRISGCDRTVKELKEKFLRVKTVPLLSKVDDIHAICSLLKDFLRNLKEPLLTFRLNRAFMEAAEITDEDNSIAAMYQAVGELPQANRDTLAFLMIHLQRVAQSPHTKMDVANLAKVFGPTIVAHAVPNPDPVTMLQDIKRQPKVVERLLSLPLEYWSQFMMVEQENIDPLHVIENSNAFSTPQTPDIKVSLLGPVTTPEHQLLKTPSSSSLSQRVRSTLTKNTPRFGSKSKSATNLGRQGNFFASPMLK

inhibition, inactive:
CC1CCc2cc(F)ccc2N1C(=O)CN1C(=O)c2ccccc2C1=O (stereo not given) 7.46%, FC(F)(F)c1ccncc1-c1nnc(C2CCCCC2)o1 12.4%, CCCC(c1nnnn1Cc1ccc(OC)cc1)N1CCC(C(N)=O)CC1 (stereo not given) 3.71%, CC12CC(NC(=O)N1c1cccc(C(=O)N3CCN(c4ccccc4F)CC3)c1)c1ccccc1O2 (stereo not given) 4.9%, COC(=O)c1ccc(/C=N/NC(=O)C2CC(=O)N(c3ccc(OC)cc3)C2)cc1 (stereo not given) -2.9%, CN(CC(=O)Nc1ccccc1C(F)(F)F)C(=O)CN1C(=O)C2CCCCC2C1=O (stereo not given) 8.57%, COc1cccc2sc3cc(NCc4ccc5c(c4)OCO5)ccc3c(=O)c12 3.16%, CCN(CC)C(=O)C1=C(C)N(Cc2ccc(F)cc2)C(=O)C(CC(=O)NCc2ccco2)C1 (stereo not given) 13.8%, CCn1cnc2cc(NCc3ccc(Cl)cc3)ccc21 20%, CCn1cnc2cc(NCc3ccc(C)cc3)ccc21 25.6%, COc1cc(NC(=S)N2CCCCC2C)cc(OC)c1OC (stereo not given) 12.9%, CC(C)(C#CC(O)(c1ccccc1)c1ccccc1)N1CCCC1 11.3%, C[C@H]1CN(S(=O)C(C)(C)C)[C@@H](CCO)/C1=C\CCO (stereo not given in full) 5.48%, C=CCNC(=O)CC(=O)N/N=C/c1ccccc1F -1.62%, Cc1cccc(N2CC(C(=O)Nc3cccc(S(=O)(=O)N4CCCCC4)c3)CC2=O)c1C (stereo not given) 5.62%, CCOc1ccccc1OCCCOc1ccc(C)cc1Cl 12%, CNc1nc2c(c(=O)n(C)c(=O)n2C)n1Cc1ccccc1 -6.26%, CCOC(=O)c1nc2c(=O)n(C)c(=O)n(C)c2n(C)c1=O 0.79%, CCCCn1c(Cl)nc2c1c(=O)n(C)c(=O)n2C 9.62%, CCn1c(=O)n(C)c2c(=O)n(C)c(=O)n(C)c21 -0.22%, Cn1c(=O)c2nc(SCc3ccccc3)n(C)c2n(C)c1=O 6.08%, CCCCn1c(C)nc2c(=O)n(C)c(=O)[nH]c21 4.63%, CCCn1nc(C(=O)NNC(=O)CCCOc2ccc(OC)cc2)c2ccccc2c1=O 1.29%, Cc1nc(N2CCCCC2)c2sc(=S)n(C)c2n1 5.47%, CCOc1ccc(C(=O)NCCc2ccc3c(c2)OCCO3)cc1 6.99%, O=C(Nc1cc(C(F)(F)F)ccc1N1CCOCC1)c1ccc(F)cc1 9.9%, CS(=O)(=O)c1nc(S(=O)(=O)c2ccc(Cl)cc2)c(N2CCCCC2)s1 5.12%, COCCCNC(=O)C1CCC(CNS(=O)(=O)c2ccc(Cl)cc2)CC1 (stereo not given) -9.18%, O=C(COc1ccc2c3c(c(=O)oc2c1)CCC3)NCCCN1CCCC1=O 9.27%, CC(C)=CCC/C(C)=C/CNC(=O)CC1C[C@H](C(=O)N2CCOCC2)[C@@]2(C)c3[nH]c4ccccc4c3CCN2C1=O (stereo not given in full) 7.27%, COc1ccc(-c2ccccc2[C@H]2[C@@H]3C=CC[C@@H](C)[C@@H]3C(=O)N2Cc2ccccc2)cc1 5.83%, C/C(=N\Nc1nc(-c2cc(C)ccc2C)cs1)c1cc2ccccc2oc1=O 6.23%, Cc1ccc(NC2CCCN(C(=O)c3ccccc3N3CCOCC3)C2)cc1C (stereo not given) 0.36%, O=C(c1ccccc1N1CCOCC1)N1CCCC(Nc2ccc(F)cc2)C1 (stereo not given) 9.71%, O=C(c1cc(Cl)ccc1F)N1CCCC(Nc2ccc3c(c2)OCCO3)C1 (stereo not given) 30.3%, Cc1cc(C)c(C(=O)N2CCCC(Nc3ccc(C)c(C)c3)C2)o1 (stereo not given) -18%, CSCc1ccc(C(=O)N2CCCC(Nc3ccc(F)cc3)C2)o1 (stereo not given) 7.33%, COc1ccc(C(=O)C2CCCN(C(=O)c3ccc(CSC)o3)C2)cc1F (stereo not given) 5.42%, Cc1cc(C)c(C(=O)N2CCCC(Nc3ccc(F)cc3)C2)o1 (stereo not given) 1.75%, COC(=O)c1cccc(C(=O)N2CCCC(Nc3ccc4c(c3)OCCO4)C2)c1 (stereo not given) 29.2%, O=S(=O)(c1ccccc1)c1nc(-c2ccccc2)oc1N1CCOCC1 6.03%, Cc1nnc(SCc2ccccc2)n1N -3.52%, O=C(O)c1ccc(/C=N/O)cc1 1.83%, CC(C)(C)NC(=O)C(c1ccccc1)N(C(=O)CNC(=O)c1cccs1)c1cccnc1 (stereo not given) 4.59%, COc1ccc(C=O)cc1Cn1c(=O)n(CCC(=O)NCc2ccco2)c(=O)c2sccc21 8.39%, Cc1cccc(C(=O)Nc2cccc(C(=O)N/N=C/c3cccc(C)n3)c2)c1 13.9%, CSc1cc(SC)ncn1 1.8%, CC(C)(CN1CCOCC1)NS(=O)(=O)c1ccccc1 1.36%, CCN(CC(=O)Nc1cccc(F)c1)Cc1nc2ccccc2c(=O)[nH]1 -2.26%, CN(C)C(/C=C/Nc1ccc(C#N)cc1)=C(C#N)C#N 4.16%, Cc1ccc(C2=CSC3=NCCN23)cc1 11.6%, CC1=CC(C)(C)N(C(=O)CNC2CCCCC2)c2cc(C)ccc21 30.1%, CC1=CC(C)(C)N(C(=O)CCl)c2cc(C)ccc21 2.46%, CCOc1ccccc1C(C(=O)NC1CCCC1)N(C(=O)c1csnn1)C1CC1 (stereo not given) 6.21%, CC(c1nnc(SCC(=O)NC(=O)NCc2ccco2)n1-c1ccc(Cl)cc1)N(C)C (stereo not given) 4.03%, CCC(=Cc1ccccc1O)c1ccncc1 2.41%, CC/C(=C\c1ccc(Cl)cc1)c1ccncc1 5.22%, CCOC(=O)C(NC(C)=O)C(=O)Nc1ccc(C(C)(C)C)cc1 (stereo not given) 15.1%, C[C@H](CO)N1C[C@H](C)[C@@H](CN(C)S(=O)(=O)c2ccc(F)cc2)Oc2ccc(NC(=O)NC3CCCCC3)cc2C1=O 6.3%, CC(C)(Oc1ccc(Cl)cc1)C(=O)N(Cc1ccccc1)c1ccccn1 1.14%
